Records with an inconclusive call do not appear. Active and inactive are the calls of the source. Unless noted, calls follow the shape of the dose curve; as a rule, active = well fitted curve in the direction sought with a large enough effect; inconclusive = small, poorly fitted or top-dose-only effect, or another doubt; inactive = no such curve, though single readings can be large; an effect the other way counts as inactive or inconclusive.
Tests used:
[1] = AP1 Signaling Pathway (AID 357; active = well fitted curve in either direction with a large enough effect, not every such curve was filed as active;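 also: ME-180 reporter cells stimulated with EGF at its EC50 level; % is scaled to controls: 0 for no effect and ±100 for the full control effect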); conditions: ME-180 AP-1-bla reporter, EGF-induced, beta-lactamase ratio, 5 h; at 7.69 µM (top of the series) unless noted
In short: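 Modulation of EGF-driven AP-1 transcription was assessed with a beta-lactamase reporter in ME-180 cells. Compound and EC50 EGF were co-incubated 5 hours at 37 °C before 2.5-hour CCF4 loading at room temperature and dual-emission reading.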

[2] = target: Cytochrome P450 1A2 (Homo sapiens) (UniProt P05177); test: p450-cyp1a2 (AID 410; calls by dose curve; also: potency is read from the fitted curve at half-maximal effect;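 as to activity change, negative = inhibition: -100% = full effect of reference inhibitor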)
Sequence of Cytochrome P450 1A2 (Homo sapiens) (P05177 whole entry, looked up): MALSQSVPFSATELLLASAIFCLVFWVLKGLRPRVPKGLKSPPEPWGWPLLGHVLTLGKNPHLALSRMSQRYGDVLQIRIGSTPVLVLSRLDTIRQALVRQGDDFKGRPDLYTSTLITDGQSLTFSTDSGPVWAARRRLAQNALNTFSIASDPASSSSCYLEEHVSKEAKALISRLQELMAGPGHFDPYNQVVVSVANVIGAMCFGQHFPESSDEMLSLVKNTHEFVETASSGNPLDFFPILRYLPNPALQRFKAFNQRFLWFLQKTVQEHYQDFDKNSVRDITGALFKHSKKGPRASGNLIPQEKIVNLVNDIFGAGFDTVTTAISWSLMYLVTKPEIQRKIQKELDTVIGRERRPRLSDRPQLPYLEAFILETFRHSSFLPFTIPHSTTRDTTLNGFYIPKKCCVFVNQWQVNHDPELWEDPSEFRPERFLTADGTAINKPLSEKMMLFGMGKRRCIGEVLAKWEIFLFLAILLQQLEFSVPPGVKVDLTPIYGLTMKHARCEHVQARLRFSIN
In short: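 20nM CYP1A2, 100uM Luciferin-ME (=Km), 100mM KPO4; cpd 10 min RT; +NADPH regen, 60 min RT; stop/detect 20 min; luminescence. Normalized to furafylline 57 uM = full inhibition.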

[3] = NFAT Signaling Pathway (AID 444; active = well fitted curve in either direction with a large enough effect, not every such curve was filed as active;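 also: carbachol stimulus at about its EC50 of 1 µM final; % is scaled to controls: 0 for no effect and ±100 for the full control effect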); conditions: Jurkat NFAT-bla M1, carbachol, beta-lactamase ratio, 5 h; at 7.69 µM (top of the series) unless noted
In short: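 Read-out: CCF4 FRET ratio (460 nm/530 nm) after 1 h RT dye loading, used for %activity and AC50 from titration series. Cells: Jurkat NFAT-β-lactamase/M1 line, treated with compound plus 1 uM carbachol for 5 h, 37 °C.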

[4] = Stat Signaling Pathway (AID 446; active = well fitted curve in either direction with a large enough effect, not every such curve was filed as active;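 also: ME-180 cervical cancer cells given 40 pM IL-6 alongside compound; SIE-controlled beta-lactamase reporter measured as 460/530 nm FRET emission ratio; % is scaled to controls: 0 for no effect and ±100 for the full control effect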); conditions: ME-180 (cervical carcinoma) SIE beta-lactamase reporter, IL-6 stimulated, 5 h; at 7.69 µM (top of the series) unless noted
In short: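 Normalization used AC90 stimulation (300 pM IL-6) and AC90 inhibition (125 nM pan-JAK inhibitor at 40 pM IL-6). The underlying signal is SIE-driven beta-lactamase in ME-180 cells after 5 h IL-6 exposure with compound.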

[5] = target: Glucocorticoid receptor (Homo sapiens) (UniProt P04150); test: GR-GFP Redistribution (AID 450;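 active = compounds whose dose series gives a full or clear partial fitted curve of increased nuclear translocation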; also: potency is read from the fitted curve at half-maximal effect); conditions: U2OS GR-GFP nuclear translocation, laser cytometry, 2 h
Sequence of Glucocorticoid receptor (Homo sapiens) (P04150 whole entry, looked up, the tested form may be a part): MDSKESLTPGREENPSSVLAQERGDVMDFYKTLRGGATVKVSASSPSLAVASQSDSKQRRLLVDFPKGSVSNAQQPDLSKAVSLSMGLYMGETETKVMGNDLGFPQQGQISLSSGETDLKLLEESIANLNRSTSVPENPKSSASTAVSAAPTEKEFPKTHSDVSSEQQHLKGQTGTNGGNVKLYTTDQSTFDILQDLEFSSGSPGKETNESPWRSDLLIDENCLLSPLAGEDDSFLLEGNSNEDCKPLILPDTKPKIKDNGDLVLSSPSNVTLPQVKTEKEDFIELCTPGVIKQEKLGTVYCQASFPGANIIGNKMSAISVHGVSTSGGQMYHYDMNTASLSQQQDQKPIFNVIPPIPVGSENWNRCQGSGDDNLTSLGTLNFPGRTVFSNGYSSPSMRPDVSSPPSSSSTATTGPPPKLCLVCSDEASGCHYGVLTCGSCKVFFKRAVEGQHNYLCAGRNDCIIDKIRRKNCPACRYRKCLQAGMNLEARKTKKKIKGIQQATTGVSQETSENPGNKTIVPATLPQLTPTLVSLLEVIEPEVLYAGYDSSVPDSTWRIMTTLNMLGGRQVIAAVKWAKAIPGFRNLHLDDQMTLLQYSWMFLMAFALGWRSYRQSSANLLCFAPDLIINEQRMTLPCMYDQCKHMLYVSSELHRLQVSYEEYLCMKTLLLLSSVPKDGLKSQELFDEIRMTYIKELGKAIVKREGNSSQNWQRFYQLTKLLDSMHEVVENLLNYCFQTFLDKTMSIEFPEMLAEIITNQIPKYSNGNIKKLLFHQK

[6] = target: Glucocorticoid receptor (Homo sapiens) (UniProt P04150); test: GR-EFC Redistribution (AID 451; calls by dose curve; also: potency is read from the fitted curve at half-maximal effect); conditions: CHO-K1 GR-EFC translocation, beta-gal luminescence, 2 h
In short: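 Translocation of GR-ED fusion to nuclear EA restores b-gal, read by luminescence after 1 h room-temperature detection. Engineered CHO-K1 biosensor cells, 1,000/well, exposed 2 h at 37 C to titrations up to 46 uM final.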

[7] = target: Mitogen-activated protein kinase 10 (Mus musculus) (UniProt Q61831); test: JNK3 AlphaScreen Assay (AID 530; active = well fitted curve in either direction with a large enough effect, not every such curve was filed as active;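 also: kinase came from lysate of stimulated human HepG2 cells; signal reports phosphorylation of biotinylated GST-cJun 1-79 at Ser73 with 10 µM ATP; % is scaled to controls: 0 for no effect and ±100 for the full control effect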)
In short: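 Kinase buffer: 20 mM Tris-HCl pH 7.6, 10 mM MgCl2, 1 mM DTT, 0.1 mM Na3VO4, 0.01% Tween-20; ATP 10 uM. Substrate biotin-GST-cJun(1-79), enzyme from activated HepG2 lysates. Detection by Ser73 phospho-antibody AlphaScreen.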

[8] = target: Cytochrome P450 3A4 (Homo sapiens) (UniProt P08684); test: qHTS Assay for Activators of Cytochrome P450 3A4 (AID 885); also: nearly all actives have a fitted effect of over 65% in size
Sequence of Cytochrome P450 3A4 (Homo sapiens) (P08684 whole entry, looked up): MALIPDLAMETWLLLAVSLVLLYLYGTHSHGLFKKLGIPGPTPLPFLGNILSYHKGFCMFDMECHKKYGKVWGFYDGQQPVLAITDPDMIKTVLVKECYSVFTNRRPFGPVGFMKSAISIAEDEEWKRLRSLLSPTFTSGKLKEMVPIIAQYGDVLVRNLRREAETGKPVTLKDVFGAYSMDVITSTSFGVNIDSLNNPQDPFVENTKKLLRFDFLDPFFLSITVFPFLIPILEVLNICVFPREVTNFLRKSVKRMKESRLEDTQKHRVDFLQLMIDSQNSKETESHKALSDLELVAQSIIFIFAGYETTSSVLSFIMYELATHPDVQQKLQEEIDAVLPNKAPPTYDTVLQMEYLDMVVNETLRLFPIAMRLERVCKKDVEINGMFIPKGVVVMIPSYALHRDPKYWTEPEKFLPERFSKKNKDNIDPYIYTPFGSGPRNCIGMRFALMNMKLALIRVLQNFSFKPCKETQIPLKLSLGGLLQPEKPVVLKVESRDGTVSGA
In short: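 Human CYP3A4 dealkylates Luciferin-PPXE to luciferin, which luciferase detection converts to light. Substrate was at its KM (25uM), buffer 200mM KPO4, reaction 60 min at RT.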

[9] = qHTS Assay for Lipid Storage Modulators (AID 1519; calls by dose curve); conditions: Drosophila S3 cells, BODIPY lipid droplet/cell ratio, laser cytometry, cells loaded with oleic acid; for activity change, negative = inhibition: at 57.5 µM (top of the series)
In short: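 Cells seeded at 5,000 per well were treated with compounds over a concentration series and loaded with oleic acid (400 uM, as added). Lipid droplet fluorescence (488 nm excitation, 500-530 nm channel) was read by laser-scanning cytometry and normalized to 20 uM Triacsin C.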

[10] = target: Dual specificity protein kinase CLK4 (Homo sapiens) (UniProt Q9HAZ1); test: qHTS Assay for Inhibitors of CDC-like Kinase 4 (Kinase-Glo Assay) (AID 1770); also: nearly all actives have a fitted effect of over 65% in size; also: potency is read from the fitted curve at half-maximal effect
Sequence of Dual specificity protein kinase CLK4 (Homo sapiens) (Q9HAZ1 whole entry, looked up): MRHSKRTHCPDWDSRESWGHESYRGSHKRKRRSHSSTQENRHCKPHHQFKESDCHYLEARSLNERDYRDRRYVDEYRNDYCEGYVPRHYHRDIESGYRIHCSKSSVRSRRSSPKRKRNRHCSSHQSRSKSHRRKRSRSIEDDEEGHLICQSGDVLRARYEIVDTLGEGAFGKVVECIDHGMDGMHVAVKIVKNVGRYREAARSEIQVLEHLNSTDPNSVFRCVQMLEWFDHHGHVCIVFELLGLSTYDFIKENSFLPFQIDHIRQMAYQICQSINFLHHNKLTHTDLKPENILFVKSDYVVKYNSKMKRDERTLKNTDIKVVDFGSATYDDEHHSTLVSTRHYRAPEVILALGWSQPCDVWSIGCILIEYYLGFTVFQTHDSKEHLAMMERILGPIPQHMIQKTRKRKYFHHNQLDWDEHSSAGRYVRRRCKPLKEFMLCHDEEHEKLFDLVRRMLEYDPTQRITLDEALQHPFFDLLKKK
In short: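 Recombinant human Clk4 (25 nM) phosphorylated RS repeat peptide (100 uM) with 1 uM ATP in Tris pH 7.5/MgCl2/EGTA/DTT/Triton buffer for 4.5 h at room temperature. Residual ATP was quantified by Kinase-Glo luciferase luminescence.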

[11] = target: Dual specificity protein kinase CLK4 (Homo sapiens) (UniProt Q9HAZ1); test: qHTS Assay for Inhibitors of CDC-like Kinase 4 (ADP-Glo Assay) (AID 1771); also: nearly all actives have a fitted effect of over 70% in size; also: potency is read from the fitted curve at half-maximal effect
In short: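 25 nM Clk4, 100 uM RS peptide, 1 uM ATP (final); 2 mM MgCl2, 0.5 mM EGTA, 2.5 mM DTT, 0.01% Triton X-100; 1 hr RT. ADP-Glo readout: ATP depletion 45 min, conversion/luciferase 30 min, luminescence.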

[12] = target: Dual specificity protein kinase CLK4 (Homo sapiens) (UniProt Q9HAZ1); test: qHTS Assay for Inhibitors of CDC-like Kinase 4 (ADP-FP Assay) (AID 1795); also: % is scaled to controls: 0 for no effect and ±100 for the full control effect; nearly all actives have a fitted effect of over 60% in size
In short: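 Recombinant human Clk4 (6.25 nM) phosphorylated RS repeat peptide (100 uM) with 1 uM ATP in Tris pH 7.5/MgCl2/EGTA/DTT/Triton buffer for one hour. ADP was quantified by Transcreener competitive fluorescence polarization against an ADP calibration curve.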

[13] = target: Ubiquitin carboxyl-terminal hydrolase 1 (Homo sapiens) (UniProt O94782); test: Inhibitors of USP1/UAF1: Pilot qHTS (AID 504865); also: nearly all actives have a fitted effect of over 35% in size; also: potency is read from the fitted curve at half-maximal effect
Sequence of Ubiquitin carboxyl-terminal hydrolase 1 (Homo sapiens) (O94782 whole entry, looked up): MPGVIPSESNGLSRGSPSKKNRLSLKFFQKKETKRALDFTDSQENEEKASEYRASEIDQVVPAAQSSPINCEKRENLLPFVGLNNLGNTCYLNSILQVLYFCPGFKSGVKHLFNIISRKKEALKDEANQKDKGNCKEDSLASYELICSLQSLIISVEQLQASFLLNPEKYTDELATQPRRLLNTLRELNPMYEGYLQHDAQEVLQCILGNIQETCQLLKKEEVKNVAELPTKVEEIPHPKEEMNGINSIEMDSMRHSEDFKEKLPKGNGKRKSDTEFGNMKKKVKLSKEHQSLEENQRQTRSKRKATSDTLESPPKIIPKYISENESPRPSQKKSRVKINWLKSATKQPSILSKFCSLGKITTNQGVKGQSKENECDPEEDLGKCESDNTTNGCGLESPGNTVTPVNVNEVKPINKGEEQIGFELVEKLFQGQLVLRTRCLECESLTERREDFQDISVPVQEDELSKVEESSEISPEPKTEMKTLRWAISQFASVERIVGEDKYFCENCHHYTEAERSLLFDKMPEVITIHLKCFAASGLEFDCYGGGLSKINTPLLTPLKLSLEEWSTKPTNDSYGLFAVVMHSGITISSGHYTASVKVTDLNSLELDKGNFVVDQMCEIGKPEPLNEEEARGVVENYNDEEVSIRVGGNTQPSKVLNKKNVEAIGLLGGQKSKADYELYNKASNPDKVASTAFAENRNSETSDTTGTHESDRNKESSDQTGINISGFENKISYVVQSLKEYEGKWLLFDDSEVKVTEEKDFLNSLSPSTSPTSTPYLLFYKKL
In short: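 USP1/UAF1 complex (1nM) preincubated with compound 15 min at room temperature, then Ub-Rho substrate (150nM final) added. Fluorescence read kinetically at 480/540 nm, 6 reads every 60 seconds. Buffer: 50mM HEPES pH 7.8, 0.5mM EDTA, 0.1 mg/ml BSA, 1mM TCEP, 0.01% Tween-20.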

[14] = Primary qHTS for small molecule stabilizers of the endoplasmic reticulum resident proteome: Secreted ER Calcium Modulated Protein (SERCaMP) assay (AID 1508630); also: % is scaled to controls: 0 for no effect and ±100 for the full control effect
In short: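 The SH-SY5Y reporter protocol was run at 3 concentrations up to 38.3 uM (primary) or 11 concentrations (follow-up): 16 h compound, 100 nM thapsigargin for 4 h, then extracellular luciferase luminescence.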

[15] = target: Lysosomal acid glucosylceramidase (Homo sapiens) (UniProt P04062); test: Glucocerebrosidase-p2 (AID 348; in the data active = potency below about 10 µM; also: potency is read from the fitted curve at half-maximal effect); conditions: purified GBA, blue fluorogenic substrate, 40 min
Sequence of Lysosomal acid glucosylceramidase (Homo sapiens) (P04062 whole entry, looked up): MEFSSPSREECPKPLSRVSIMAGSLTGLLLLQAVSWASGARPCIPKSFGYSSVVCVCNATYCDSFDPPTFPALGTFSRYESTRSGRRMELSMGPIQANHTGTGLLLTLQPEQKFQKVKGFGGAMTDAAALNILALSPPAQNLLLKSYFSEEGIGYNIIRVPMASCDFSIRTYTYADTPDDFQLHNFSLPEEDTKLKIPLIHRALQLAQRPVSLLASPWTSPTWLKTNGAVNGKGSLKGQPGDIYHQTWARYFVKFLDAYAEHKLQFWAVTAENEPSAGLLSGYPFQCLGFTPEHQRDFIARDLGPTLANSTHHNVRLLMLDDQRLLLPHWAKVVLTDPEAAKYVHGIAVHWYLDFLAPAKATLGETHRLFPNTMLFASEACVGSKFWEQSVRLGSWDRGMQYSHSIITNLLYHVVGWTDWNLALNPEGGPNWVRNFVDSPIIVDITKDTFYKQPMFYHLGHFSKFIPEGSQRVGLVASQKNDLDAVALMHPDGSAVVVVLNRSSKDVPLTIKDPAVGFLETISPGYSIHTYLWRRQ
In short: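 Normal human glucocerebrosidase (0.2 nM) with blue fluorogenic substrate (80 uM final) in citrate/phosphate pH 5.9 with 10mM sodium taurocholate, 0.01% tween-20; 40 min RT, NaOH/glycine stop; fluorescence Ex 365/Em 440; AC50 from a titration from 0.6 nM upwards.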

[16] = target: 3',5'-cyclic-AMP phosphodiesterase 4B (Homo sapiens) (UniProt Q07343); test: qHTS Assay for Inhibitors of PDE-IV (AID 607; active = well fitted activation curve with a large enough effect in the main read-out, with a control signal flat, not every such curve was filed as active; also: % of control where 0% means no effect)
Sequence of 3',5'-cyclic-AMP phosphodiesterase 4B (Homo sapiens) (Q07343 whole entry, looked up): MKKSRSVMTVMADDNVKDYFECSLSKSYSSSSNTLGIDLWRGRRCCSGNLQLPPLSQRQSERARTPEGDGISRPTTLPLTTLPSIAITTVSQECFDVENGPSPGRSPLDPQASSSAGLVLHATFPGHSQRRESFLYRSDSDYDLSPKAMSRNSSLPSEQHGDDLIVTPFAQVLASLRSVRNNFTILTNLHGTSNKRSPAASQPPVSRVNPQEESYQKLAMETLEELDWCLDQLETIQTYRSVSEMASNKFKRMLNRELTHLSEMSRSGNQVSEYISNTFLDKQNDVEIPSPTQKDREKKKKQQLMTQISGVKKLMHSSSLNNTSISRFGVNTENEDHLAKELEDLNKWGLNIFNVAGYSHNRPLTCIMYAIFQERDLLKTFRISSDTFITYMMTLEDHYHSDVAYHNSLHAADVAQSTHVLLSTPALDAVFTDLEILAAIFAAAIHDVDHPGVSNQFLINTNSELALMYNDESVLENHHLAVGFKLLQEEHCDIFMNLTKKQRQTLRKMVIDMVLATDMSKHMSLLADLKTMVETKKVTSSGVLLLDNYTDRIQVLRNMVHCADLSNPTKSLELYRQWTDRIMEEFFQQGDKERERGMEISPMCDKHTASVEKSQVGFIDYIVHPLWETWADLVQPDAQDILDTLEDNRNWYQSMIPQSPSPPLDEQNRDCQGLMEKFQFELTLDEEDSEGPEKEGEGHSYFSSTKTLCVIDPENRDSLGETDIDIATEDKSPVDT
In short: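 HEK293 ACTOne cells with CNG channel (1000/well), endogenous PDE4; membrane potential dye, compounds up to 22.9 uM final. Fluorescence Ex 535/Em 590; RO 20-1724 (100 uM final) as reference.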

[17] = target: Cytochrome P450 3A4 (Homo sapiens) (UniProt P08684); test: qHTS Assay for Inhibitors and Substrates of Cytochrome P450 3A4 (AID 884); also: potency is read from the fitted curve at half-maximal effect; nearly all actives have a fitted effect of over 50% in size
In short: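 Luminescent readout of luciferin produced by CYP3A4 (20 nM) dealkylation of Luciferin-PPXE, 25 uM (its KM). NADPH-driven reaction ran 60 min at RT after 10 min compound preincubation; data scaled to 57 uM ketoconazole as 100% inhibition.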

[18] = measured here: cell count channel max response
[19] = measured here: lipid channel max response

| Compound | activity change, negative = inhibition [1] | Potency [2] | activity change, negative = inhibition [3] | activity, negative = inhibition [4] | Potency [5] | Potency [6] | outcome [7] | Potency [8] | activity change, negative = inhibition [9] | max response [9, 18] | max response [9, 19] | Potency [10] | Potency [11] | Potency [12] | Potency [13] | Potency [14] | Potency [15] | Potency [16] | Potency [17] |
| --- | --- | --- | --- | --- | --- | --- | --- | --- | --- | --- | --- | --- | --- | --- | --- | --- | --- | --- | --- |
| CCNc1ncc2nc(-c3cn(C)c4ccccc34)c(=O)n(C)c2n1 | -15.1% (inactive) | 0.1 µM (active) | 2.68% (inactive) | -2.13% (inactive) | > 9.22 µM (inactive) | > 46 µM (inactive) | inactive | inactive | 8.66% (inactive) | 19.5% | 27.7% | inactive | inactive | inactive | inactive | inactive | – | – | – |
| Clc1ccccc1-c1nccc(NCc2cccs2)n1 | 15.2% (inactive) | – | 0.38% (inactive) | 1.89% (inactive) | > 46 µM (inactive) | > 46 µM (inactive) | inactive | – | 7.3% (inactive) | 8.1% | 18.5% | inactive | inactive | inactive | 28.2 µM (active) | inactive | – | – | – |
| CN(C)C(=O)c1ccc(-c2cc(Nc3ccccc3)ncn2)cc1 | -5.39% (inactive) | 12.6 µM (active) | 4.63% (inactive) | 4.86% (inactive) | > 46 µM (inactive) | > 46 µM (inactive) | inactive | – | 6.97% (inactive) | 33.4% | 40.6% | 14.1 µM (active) | 14.1 µM (active) | – | inactive | inactive | > 11.4 µM (inactive) | – | – |
| COc1ccc(-c2nc3cnc(N4CCOCC4)nc3n(C3CC3)c2=O)cc1 | 3.24% (inactive) | – | 8.69% (inactive) | – | > 9.22 µM (inactive) | > 46 µM (inactive) | inactive | – | 1.26% (inactive) | 9.72% | 11.8% | inactive | inactive | inactive | inactive | inactive | – | – | – |
| O=c1c(-c2ccc(F)cc2)nc2cnc(Oc3ccccc3)nc2n1C1CC1 | 2.54% (inactive) | – | 5.2% (inactive) | -10.8% (inactive) | > 9.22 µM (inactive) | > 46 µM (inactive) | inactive | – | 0.468% (inactive) | 0.149% | -1.57% | inactive | inactive | inactive | inactive | inactive | – | inactive | – |
| COc1ccccc1-c1cncnc1NCCNC(C)=O | -8.57% (inactive) | inactive | 1.19% (inactive) | 2.82% (inactive) | – | > 46 µM (inactive) | inactive | inactive | 0.0705% (inactive) | 19.9% | 19% | inactive | inactive | inactive | inactive | inactive | – | inactive | 2 µM (active) |

From PubChem BioAssay (NCATS)
